Sampled rows, rich in hits. Any-hit rate of the full collection: about 5.2%.
Tau FP inhib – blocks human tau fibril formation measured by polarization; K18 P301L tau heparin fibrillization, Alexa594 FP, 6 h; Potency, µM (highest dose often 57.7 µM), inactives show at the highest dose activity, negative = inhibition, actives largely listed as inhibitors; actives 0.39% (n = 280,000); further: potency means the concentration at half of the fitted maximal effect; nearly all actives have a fitted effect of over 55% in size
Target sequence (P10636 561-689 P618L limits assumed): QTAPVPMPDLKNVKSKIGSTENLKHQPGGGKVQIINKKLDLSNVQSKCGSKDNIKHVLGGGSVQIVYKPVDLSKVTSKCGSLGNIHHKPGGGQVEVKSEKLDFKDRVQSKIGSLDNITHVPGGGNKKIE
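Read-out: fluorescence polarization of Alexa 594-labeled tau (0.24 uM), 555 nm excitation, 632 nm emission. Mixtures held 15 uM unlabeled K18 P301L, compound and 20 uM heparin, pH 7 acetate buffer, incubated 6 hr at 37 C.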
Tau fluor counter – counter-screen for tau fibril formation inhibitors; tau K18 P301L Alexa594 fluorescence, heparin fibrillization; Potency, µM (doses to about 57.7 µM), for inactives: at the highest dose activity change, negative = decrease; actives 0.93% (n = 280,000); further: potency means the concentration at half of the fitted maximal effect; nearly all actives have a fitted effect of over 55% in size
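Human K18 P301L tau (15 uM unlabeled plus 0.24 uM Alexa 594-labeled, final) in 100 mM sodium acetate pH 7 was mixed with compound and 20 uM heparin and incubated 6 hr at 37 C.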
Sfp inh – inhibitors of Bacillus subtilis Sfp phosphopantetheinyl transferase; Q9F4F7; Biochemical Sfp PPTase activity, qHTS; Potency, µM, for inactives: largest response in the series, negative = inhibition, usual class: inhibitors; actives 3.5% (n = 310,000); AID 1490;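 further: the enzyme is Sfp with the accession as filed and its product quenches rhodamine fluorescence; potency means the concentration at half of the fitted maximal effect; 0% = enzyme reaction without inhibitor and -100% = no enzyme wells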
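Buffer: 50 mM Hepes-Na pH 7.6, 10 mM MgCl2, 0.01% Nonidet P-40, 0.01% BSA. Enzyme 15 nM, pre-exposed to compound 15 min; substrates then added and fluorescence change tracked over 30 min.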
FBPA coupling cs – inhibits coupling enzyme system, counter-screen for aldolase hits | coupling enzyme system counterscreen, AmpLite Red fluorescence | activity change, negative = inhibition, % at 58.2 µM, hits read low | actives 0.67% (n = 290,000); in the data active means activity change below about -30%
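Coupling enzymes only (glyceraldehyde-3-phosphate) + compound, at 57.5 uM final, 10 min RT; add substrate/coupling/AmpLite Red mix, 20 min RT; fluorescence ex 525/em 598 nm. Actives flag coupling-system interference.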
Tau fibril ThT – inhibitors of human tau fibril formation, thioflavin T binding. P10636. recombinant tau K18 P301L (four-repeat tau fragment), heparin-induced fibrillization, ThT fluorescence. Potency, µM (series often up to 57.4 µM), inactives show at the highest dose activity, negative = inhibition, hits mostly inhibitors. actives 2.1% (n = 270,000). AID 1460; further: potency means the concentration at half of the fitted maximal effect; nearly all actives have a fitted effect of over 55% in size
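K18 P301L tau (15 uM + 0.24 uM Alexa 594-tagged), heparin 20 uM, NaOAc pH 7, 6 h 37 C; ThT 30 uM, 1 h RT, ex 450/em 510 nm.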
Active calls of the source: *; u = inconclusive; x = not tested or not shown; [ ] = dose if it differs, or a comment. Unless noted, the call rests on the fitted dose curve; in most records, active means well fitted curve in the direction sought with a large enough effect; inconclusive means small, poorly fitted or top-dose-only effect, or another doubt; inactive means no such curve, though single readings can be large; an effect the other way counts as inactive or inconclusive. Unless noted, on the % scale 0 is the no-effect control and ±100 the full control effect.

SMILES	Tau FP inhib	Tau fluor counter	Sfp inh	FBPA coupling cs	Tau fibril ThT
Cc1nc2c(=O)n(C)c(=O)nc-2n(C)n1	u	1%	-6%	-2	u
COc1ccc(Cn2c(N)c(C(=O)NCc3ccco3)c3nc4ccccc4nc32)cc1OC	u	u	u	-9	14µM*
O=C1NC(=O)C(=Cc2cc(Cl)ccc2OCc2ccc(C(=O)O)cc2)C(=O)N1	-17%	-17%	50µM*	12	u
COc1cccc(CN2CCc3nc(N4CCN(c5ncccn5)CC4)ncc3C2)c1	-3%	-4%	x	x	u
CNC1C2CN3CCC(O2)C13 (centres undefined)	1%	0%	1%	2	5%
CCOC(=O)c1cccc(NC(=O)NCc2ccc3c(c2)CCN3C(=O)c2ccccc2)c1	u	u	x	x	-13%
CC(=O)OCC1=C[C@H]2[C@@H]3C(C)(C)[C@]3(OC(=O)Cc3ccccc3)C[C@@H](C)[C@]2(O)[C@@H]2C=C(C)C(=O)[C@@]2(O)C1	x	x	15%	3	x
[Cl][In]([Cl])[Cl]	x	x	45µM*	x	x
COc1ccc(-c2oc3cc(OC)ccc3c(=O)c2O)cc1	u	-20%	-3%	2	-12%
Cc1ccc(OCCn2cccc2/C=C2/C(=O)NC(=O)N(Cc3ccco3)C2=O)cc1	3%	-22%	u	1	x
COCCNC(=O)c1c(N)n(CCC(C)C)c2nc3ccccc3nc12	0%	u	-3%	-36*	-17%
COc1ccc([N+](=O)[O-])cc1NC(=O)COC(=O)c1ccccc1C(=O)c1ccccc1	-1%	u	-7%	3	7%
C=C1CCC(O)C/C1=C\C=C1/CCCC2(C)C1CCC2C(C)CCCC(C)C (centres undefined)	-6%	-26%	4%	0	u
COc1ccc(Nc2c(-c3cc(Br)ccc3O)nc3ncccn23)cc1OC	14%	8.9µM*[quencher]	x	x	u
CC(C)c1ccc(N2C(=O)NC(=O)/C(=C/c3cnc(-c4ccccc4)nc3)C2=O)cc1	u	-23%	56µM*	12	16µM*
Clc1cccc(CN2CCCCC2c2cccnc2)c1 (centres undefined)	3%	-6%	50µM*	-9	-1%
CCCCCCCCCCCCCCC[C@@H](O)[C@@H](N)COP(=O)(O)O	3%	2%	-6%	2	1%
Nc1c(C(=O)Nc2ccc(OC(F)(F)F)cc2)sc2nc3c(cc12)N1CCC3CC1	-1%	u	x	x	u
NC(=O)CSP(=O)(c1ccccc1)c1ccccc1	u	-15%	16µM*	0	28µM*
Oc1ccc(C[C@H]2NCCc3cc(O)c(O)cc32)cc1O	x	x	71µM*	-10	x
NCCNC[C@@H](N)CCCN=C(N)N[N+](=O)[O-]	x	x	11%	-2	x
CCCOc1ccc(N2C(=O)CC(N3CC=C(c4ccccc4)CC3)C2=O)cc1 (centres undefined)	u	-20%	-2%	1	32µM*
CC(=O)O[C@H]1[C@H]2[C@@H](OC(=O)Cc3ccccc3)[C@@H](C)C[C@]2(OC(C)=O)C(=O)/C(C)=C/[C@@H]2[C@H](CC[C@@]13CO3)C2(C)C	-3%	-24%	0%	-6	u
CSc1ccc(CN2CCN(Cc3ccccc3Cl)CC2)cc1	2%	0%	22µM*	-7	5%
O=C1NC(=S)NC(=O)C1C1CCCCC1	u	-5%	79µM*	5	-3%
SMILES	Tau FP inhib	Tau fluor counter	Sfp inh	FBPA coupling cs	Tau fibril ThT
CCN1C(=O)C(=Cc2ccc(N3CCOCC3)o2)C(=O)N(CC)C1=S	-10%	-28%	-23%	2	18µM*
CC1(C)N(O)C2CCCCC2N1O (centres undefined)	-9%	6%	56µM*	-2	-3%
CN1CC[C@@]2(C)c3cc(O)ccc3N(C)C2O1 (some centres undefined)	x	x	-28%	-72*	x
Cc1c(N=Nc2c(O)[nH]c(=O)[nH]c2=O)c(=O)n(-c2ccccc2)n1C	u	-7%	45µM*	-7	u
Cc1ccc2c(c1)C1(CCN(CCc3nc(-c4ccccc4)oc3C)CC1)OC(=O)N2	x	x	-7%	0	x
CCCNC(=O)c1c(N)n(Cc2ccco2)c2nc3ccccc3nc12	u	u	u	-1	u
O=C(O)c1ccc[nH]c1=S	u	-17%	8.9µM*	-24	u
CC[C@@H](CO)NC(=O)[C@H]1C=C2c3cccc4[nH]cc(c34)C[C@H]2N(C)C1	-6%	u	20%	-6	u
CC(C)CNC(=O)c1c(N)n(Cc2ccco2)c2nc3ccccc3nc12	-9%	u	32µM*	-3	u
CN(C)/C=C1/C(=O)NC(=O)N(CCNc2ncc(C(F)(F)F)cc2Cl)C1=O	u	-9%	-12%	10	16µM*
FC(F)OC(F)(F)C(F)Cl (centres undefined)	x	x	11%	x	x
CCn1c(C)cc(/C=C2\C(=O)NC(=O)N(c3ccccc3C)C2=O)c1C	-6%	0%	10%	0	u
CCCCNC(=O)Oc1c(Br)cc2sc(=O)oc2c1Br	u	u	11µM*	4	x
[Hg+][c]1ccccc1	x	x	0.22µM*	x	x
NC(N)=NN=C(/C=C/c1ccc([N+](=O)[O-])o1)/C=C/c1ccc([N+](=O)[O-])o1	x	x	50µM*	x	x
S=c1[nH]nc(-c2ccn[nH]2)n1-c1ccccc1Cl	-2%	-8%	56µM*	2	-16%
C=C1C/C(=C\C)C(=O)O[C@@H]2CCN3CC=C(COC(=O)[C@@]1(C)O)[C@H]23	x	x	14%	1	x
COc1cc(N2CCOCC2)ccc1/C=C1\C(=O)NC(=O)N(Cc2ccc3c(c2)OCO3)C1=O	-13%	-17%	u	3	u
NC(=O)CNC(=O)[C@H](Cc1ccccc1)NC(=O)[C@H](CCCN=C(N)N)NC(=O)[C@@H](N)Cc1ccc(O)cc1	-1%	-2%	19%	x	5%
COC(=O)C1CN(C#N)N(c2ccc(Cl)cc2)C12c1ccccc1-c1ccccc12 (centres undefined)	u	-27%	-17%	-4	10µM*
NNC(=O)c1nn(-c2ccccc2)cc1O	5%	-6%	11%	-8	u
O=C(Oc1ccc2ccc(OC(=O)N3CCCCCC3)cc2c1)N1CCCCCC1	4%	-11%	-2%	5	u
NCC(CC(=O)O)c1ccc(Cl)s1 (centres undefined)	0%	-1%	24%	x	-5%

Assay outcomes from PubChem BioAssay.
